Among the data in PubChem BioAssay are composite z-score and z-score values, retold here.

In the first experiment the test system is XIP peptide (Xip251-270). Description: compounds binding XIP fragment 251-270 – biochemical, small-molecule microarray, fluorescence 635/667 nm, 0.5 µg/mL protein, primary screen (AID 1183). The conditions noted are these: fluorescence 635 nm, higher = more signal.
On to `N#Cc1ccc(NN2C(C(O)C3CC=CCC3)C=CC3C(=O)N(c4ccccc4)C(=O)C32)cc1` (centres undefined), for which the composite z-score worked out at 0.678.
Turning to `O=C(NCC(O)CO)C1N=C(c2ccc(OCCCO)cc2)N(c2ccccc2)O1` (centres undefined), the composite z-score was found to be 0.801.
Same read-out and setting: next, `CCCC[C@H]1OB(O)C[C@H]2C1=C(COc1ccccc1)C[C@H]1C(=O)C=CC(=O)[C@H]12`: -0.114; `COCCn1c(C(=O)N(C)C)cc2c1C[C@H]1CN(C(=O)c3ccccc3)[C@@](Cc3ccc(OC)cc3)(C(=O)OC)[C@@H]21`: 0.435.

Test system in the next experiment: not listed separately
The experiment is described as follows: blood-stage malaria parasite viability loss – strain 3D7, DAPI fluorescence, 100 nL, primary screen (AID 1184).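 Note: parasites grown inside human red blood cells in medium with human serum.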 The settings on record: P. falciparum 3D7 growth, 3 d, higher = more signal.
In turn, `CC(C)(C)N1CC=CC23O[C@@H]4/C=C\CCCOC(=O)C4[C@H]2C(=O)N(CCCCCO)[C@@H]3C1=O` (some centres undefined) had a z-score of 1.91.
For the compound `COCCCNC(=O)[C@@]1(CCS(=O)(=O)c2ccccc2)COC(c2ccc(OCCCO)cc2)=N1`, the z-score was found to be 0.264.
Regarding `O=C1NC(=O)C2C1C=CC(C(O)c1ccc(B(O)O)cc1)N2Nc1ccc(Cl)cc1Cl` (centres undefined), the z-score is -0.195.
The same measure, in the same setting: the result for `CCOc1cc(C(O)C2C=CC3C(=O)N(c4ccccc4)C(=O)C3N2Nc2ccccc2F)ccc1O` (centres undefined) reads -0.0969; that for `O=C1OCCC=C[C@H]2OC34C=CCN(c5ccc6ccccc6c5)C(=O)[C@H]3N(CCO)C(=O)[C@@H]4C12` (some centres undefined), -0.022.
In the case of `CN(C)CCCNC(=O)[C@@]1(Cc2ccccc2I)c2ccccc2C(=O)N(C2CCCCC2)[C@H]1c1ccc(CO)cc1`, the z-score was -1.61.
The compound `COc1ccc(C#Cc2ccc3c(c2)[C@]2(C(=O)N3)[C@H](C(=O)O)[C@H]3C(=O)O[C@H](c4ccccc4)[C@H](c4ccccc4)N3[C@@H]2c2ccccc2OCCO)cc1` yielded a z-score of -2.15.
In turn, `COCCOC(=O)N1C(=O)[C@@]2(c3cc(C#CC4(O)CCCCCC4)ccc31)[C@H](c1ccc(O)cc1)N1[C@H](c3ccccc3)[C@H](c3ccccc3)OC(=O)[C@H]1[C@@H]2C(=O)N1CCCCCCC1` returned a z-score of -1.74.
`[N-]=[N+]=Nc1ccccc1[C@@H]1OC(c2ccc(OCCCO)cc2)=N[C@]1(Cc1ccccc1)C(=O)NCCN1CCOCC1` had a z-score of -2.65.
Compound `CCCCC(O)C1C=CC2C(=O)N(c3ccccc3)C(=O)C2N1Nc1ccccc1` (centres undefined) registered a z-score of -0.0871.
The compound `CC=CC(O)C1C=CC2C(=O)NC(=O)C2N1Nc1ccc(Cl)cc1Cl` (centres undefined) displayed a z-score of 0.179.
Take `COC(=O)[C@H](Cc1ccccc1)N1CC2=CCCC=C[C@@H]2[C@H]1[C@H](O)Cc1ccccc1`: the z-score was -0.926.
Consider `Cc1ccc(S[C@]2(C(=O)NC(C)C)CC(=O)N(C3CCCCC3)[C@@H]2c2ccc(CO)cc2I)cc1`, for which the z-score is -1.31.
Turning to `CCCNC(=O)[C@@]1(c2ccc([N+](=O)[O-])cc2)CC(=O)N(C(C)C)[C@@H]1c1ccc(CO)cc1`, the z-score was -0.379.
Still for that read-out and setting: the result for `COC(=O)[C@@]1(Cc2ccc(OC)cc2)[C@H]2c3cc(C(=O)N(C)C)[nH]c3C[C@H]2CN1C(=O)c1ccccc1` reads -0.0305; that for `O=C1N(CCS(=O)(=O)c2ccccc2)c2ccccc2C[C@]12N=C(c1ccc(OCCCO)cc1)O[C@@H]2c1ccccc1`, -2.3.
In the case of `CC1=C([C@H](O)CCc2ccccc2)[C@H](CO)n2c(=O)n(-c3ccccc3)c(=O)n2C1`, the z-score is 0.0483.
`O=C1O[C@H](Cc2ccccc2)[C@@H]2[C@H]3C=CCCC=C3CN2[C@H]1Cc1ccc(O)cc1` registered a z-score of -0.947.
On the same count and under the same terms, next, `CN(C)c1ccc(C(O)C2C=CC3C(=O)N(Cc4ccccc4)C(=O)C3N2n2cnnc2)cc1` (centres undefined): 0.736; `COC(=O)[C@@]1(Cc2ccc(F)cc2)[C@H]2c3cc(C(=O)N(C)C)n(CCc4ccc(O)c(O)c4)c3C[C@H]2CN1C(=O)c1ccccc1`: 0.162.
`CCCC[C@H]1C[C@@H]1[C@@H]1N(C(C)=O)[C@H](c2cccc(OC)c2)CC12CC2` came in with a z-score of -0.313.
`CC(=O)OCC1C2CC[C@H]3C(OCc4ccc(F)cc4C(F)(F)F)OC[C@]4(C)[C@H]3C2=C(CN4C(=O)OC(C)(C)C)[C@H](C)C1COC(C)=O` (some centres undefined) returned a z-score of -1.22.
Turning to `COc1ccccc1CN1C(=O)c2ccccc2[C@](Cc2ccccc2I)(C(=O)NCC(C)C)[C@@H]1c1ccc(CO)cc1`, the z-score is -0.409.
Take `C[N+](C)(C)CCCC[C@@H]1NC(=O)[C@@H]2C[C@H](C(=O)NCc3ccc(F)cc3)[C@H](c3ccc(O)cc3)N2C1=O`: the z-score worked out at 0.269.
With `CN1C(=O)C2C(C1=O)C1C=C(CCCO)C2C(C2CC2)N1Cc1cccc(OC(F)(F)F)c1` (centres undefined), the z-score is -1.06.
Still for that read-out and setting: next, `COC(=O)[C@@]1(Cc2ccccc2)[C@H]2c3cc(C(=O)N(C)C)n(Cc4ccc(S(C)(=O)=O)cc4)c3C[C@H]2CN1C(=O)c1ccccc1`: -1.5; `O=C1c2ccccc2[C@@]2(Cc3ccccc3N(Cc3ccccc3)C2=O)[C@H](c2ccc(CO)cc2)N1Cc1ccccc1Cl`: 0.689.
`O=C1C[C@@](C(=O)NCc2ccccc2)(c2ccc([N+](=O)[O-])cc2)[C@@H](c2ccc(CO)cc2)N1C1CCCCC1` registered a z-score of 0.469.
`CC(C)c1nc2cc(Br)ccc2c(=O)o1` yielded a z-score of -0.795.
Turning to `CCOC(=O)C1=CCC(c2cc3ccccc3[nH]2)N(CCN2CC(C(=O)OCC)=CCC2c2cc3ccccc3[nH]2)C1` (centres undefined), the z-score is -1.51.
The compound `O=C(NC1CC1)[C@@H]1c2ccccc2C(=O)N(CC23CC4CC(CC(C4)C2)C3)[C@H]1c1ccc(CO)cc1` showed a z-score of -2.22.
In turn, `N#Cc1ccc(NN2C(C(O)C3CC=CCC3)C=CC3C(=O)N(c4ccccc4)C(=O)C32)cc1` (centres undefined) yielded a z-score of 0.134.
On to `O=C(NCC(O)CO)C1N=C(c2ccc(OCCCO)cc2)N(c2ccccc2)O1` (centres undefined), for which the z-score is -0.284.
Compound `CCCC[C@H]1OB(O)C[C@H]2C1=C(COc1ccccc1)C[C@H]1C(=O)C=CC(=O)[C@H]12` yielded a z-score of -0.948.
As for `COCCn1c(C(=O)N(C)C)cc2c1C[C@H]1CN(C(=O)c3ccccc3)[C@@](Cc3ccc(OC)cc3)(C(=O)OC)[C@@H]21`, the z-score is -1.45.
